Assay outcomes deposited in PubChem by several laboratories.
A selection: hits, their analogues and other compounds. The true share with any hit is near 0.97%.
S1P4 antag: human S1P4 receptor antagonism | AID 1510 | inhibition, % at 4.98 µM | 220,000 compounds, 0.26% hits | S1P4-expressing cells, antagonist mode, reporter read-out; in the data active means inhibition above about 29%;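 further: 0% = wells stimulated with agonist and 100% = vehicle wells without agonist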
Target sequence (O95977 whole entry, looked up): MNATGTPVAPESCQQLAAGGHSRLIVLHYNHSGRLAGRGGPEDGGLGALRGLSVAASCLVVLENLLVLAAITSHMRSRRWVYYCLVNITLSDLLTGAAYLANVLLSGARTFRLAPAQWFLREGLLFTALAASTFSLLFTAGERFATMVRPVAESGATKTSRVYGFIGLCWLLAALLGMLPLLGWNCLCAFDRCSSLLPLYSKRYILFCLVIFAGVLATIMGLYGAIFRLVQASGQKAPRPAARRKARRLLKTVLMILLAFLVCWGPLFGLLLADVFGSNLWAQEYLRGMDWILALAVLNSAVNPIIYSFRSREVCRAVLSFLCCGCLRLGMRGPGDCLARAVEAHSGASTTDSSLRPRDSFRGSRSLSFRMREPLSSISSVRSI
AI-2 QS mod: Vibrio harveyi AI-2 quorum sensing modulation; Vibrio harveyi JMH597 AI-2 luminescence/OD600 ratio, 9 h; hits give low values; strain lacks LuxN and CqsS sensors; 0 = neutral-control median; activity change, % at 7.5 µM; 300,000 compounds, 0.4% hits; AID 2094; in the data active means activity change below about -75%, passing the limit was not always enough; inconclusive means no clear call, values can overlap the other calls;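 further: luminescence divided by OD600 gain over 9 h not by final OD600 alone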
S1P3 antagonist: antagonists of human S1P3 receptor | CHO S1P3 NFAT-BLA reporter, FRET fluorescence, antagonist mode | 170,000 compounds, 0.27% hits | inhibition, % at 4.98 µM | Q99500;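 active means inhibition above the plate cutoff, the mean inhibition of test wells on that plate plus 3 SD, cut at about 28% in these data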;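 further: cells challenged with S1P at its EC80 of 0.8 µM; blue over green emission ratio from cleaved BLA substrate after 4 h stimulation; 0% = S1P-stimulated wells and 100% = unstimulated DMSO-only wells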
Hsp70 act: transcriptional activators of Hsp70 | HeLa Hsp70 promoter luciferase reporter, luminescence; scaled: vehicle 0, proteasome-inhibitor control 100% | activation, % at 10 µM | 200,000 compounds, 0.04% hits | AID 1203;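 active means activation above the mean across all tested compounds plus 3 SD, cutoff set per campaign, cut at about 5.5% in these data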;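 further: 100% = MG132 at 30 µM as the positive control and 0% = DMSO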
S1P4 agonist: agonists of human S1P4 receptor; S1P4-expressing cell line, agonist reporter assay; activation, % at 4.98 µM; 220,000 compounds, 0.35% hits; AID 1509; in the data active means activation above about 11%;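 further: 0% = DMSO vehicle and 100% = reference agonist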
JMH597 growth rt: retest: blocks Vibrio harveyi JMH597 growth; shares compounds with AI-2 QS mod; OD600 absorbance, 9 h; lacks LuxN and CqsS sensors; growth inhibition, % at 7.5 µM; 750 compounds, 1% hits; AID 2726;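 active means every replicate shows growth inhibition above 50%; inconclusive means at least half, but not all, replicates pass that cutoff; inactive means fewer than half of replicates pass it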
BB721 lum counter: retest counter-screen: lowers luminescence of constitutive-QS Vibrio harveyi BB721; shares compounds with AI-2 QS mod; 9 h; inhibition, % at 7.5 µM; 750 compounds, 95% hits; AID 2727;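 active means inhibition above about 80% in every replicate, not just on average, limit read from the data; inconclusive means at least half of replicates past the limit, but not all; inactive means fewer than half of replicates past the limit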
BB721 growth rt: retest: blocks Vibrio harveyi BB721 growth; 750 compounds, 3% hits; shares compounds with AI-2 QS mod; OD600 absorbance, 9 h; growth inhibition, % at 7.5 µM; AID 2728;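 active means every replicate shows growth inhibition above 50%; inconclusive means at least half but not all replicates above 50% inhibition; inactive means under half of replicates above 50% inhibition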
JMH597 AI-2 mod: Vibrio harveyi AI-2 signaling luminescence modulation – JMH597 strain, confirmation. AID 2736. Vibrio harveyi JMH597 AI-2 quorum sensing luminescence, 9 h; luxN and CqsS knockout, AI-2 only. shares compounds with AI-2 QS mod. inhibition, % at 7.5 µM. 750 compounds, 97% hits;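 active means every replicate shows more than 75% inhibition of signal versus neutral control wells; inconclusive means half to three quarters of replicates exceed 75% inhibition; inactive means fewer than half of replicates exceed 75% inhibition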
Active calls of the source: *; ? = inconclusive; · = not tested or not shown.

SMILES	S1P4 antag	AI-2 QS mod	S1P3 antagonist	Hsp70 act	S1P4 agonist	JMH597 growth rt	BB721 lum counter	BB721 growth rt	JMH597 AI-2 mod
CC(C)c1ccc(NC(=O)COc2nncc3ccccc23)cc1	-9	-96*	-11	0	0	47	99*	?	100*
O=C(COc1ccc(Br)cc1)Nc1ccc(S(=O)(=O)Nc2ccccn2)cc1	·	-87*	·	·	·	12	94*	-21	98*
COc1ccc(CNC(=O)Nc2cccc(C)c2)cc1	-1	-92*	5	0	-1	11	97*	28	98*
O=C(NCc1ccc2c(c1)OCO2)Nc1cccc(Cl)c1	·	-91*	·	·	·	20	99*	33	99*
Nc1ccccc1S(=O)(=O)NCCCCc1ccccc1	·	-89*	·	·	·	-4	95*	5	96*
Cc1ccc(S(=O)(=O)NCCNC(=O)c2ccccc2)cc1	-3	10	-19	0	-1	·	·	·	·
Cc1ccccc1NC(=O)Cn1nc(C)c2ccccc2c1=O	·	-1	·	·	·	·	·	·	·
COC(=O)C1CCCCN1C(=O)c1cc(COc2cccc3cnccc23)on1 (stereo not drawn)	·	-91*	·	·	·	8	92*	25	95*
COc1ccc(N2CC(C(=O)OCC(=O)Nc3cccc(C)c3C)CC2=O)cc1 (stereo not drawn)	·	12	·	·	·	·	·	·	·
O=C(NCCC1=CCCCC1)c1cccc(S(=O)(=O)N2CCCCC2)c1	·	10	·	·	·	·	·	·	·
CC(C)CCNC(=O)NC(=O)COc1ncnc2sccc12	4	-81*	-10	0	0	-6	96*	5	97*
CCCNC(=O)NS(=O)(=O)c1ccc(Cl)cc1	-13	40	-11	0	2	·	·	·	·
Cc1cc(=O)oc2cc(OCC3CC(c4ccccc4)=NO3)ccc12 (stereo not drawn)	-16	-86*	·	1	0	21	95*	35	96*
Cc1cccc(NS(=O)(=O)c2ccc(Oc3ccccc3)cc2)n1	5	-89*	-12	0	-3	25	11	-20	96*
Cc1cc(C)cc(OCc2nc(-c3cccnc3)no2)c1	1	-95*	13	0	1	9	99*	-2	99*
O=C(Nc1ccc(N2CCCCC2)cc1)c1cccnc1Cl	2	18	·	0	-1	·	·	·	·
CC(=O)c1cccc(NC(=O)COC(=O)c2ccccc2C)c1	·	-90*	·	·	·	4	98*	-8	99*
CCc1ccc(OCC(=O)NNC(=S)NC(=O)C2CCCCC2)c(Br)c1	·	101	·	·	·	·	·	·	·
O=C(O)c1ccc(NC(=O)c2ccccc2NC(=O)c2ccccc2Cl)cc1	·	-11	·	·	·	·	·	·	·
CC(NC(=O)C(=O)NCCc1c[nH]c2ccccc12)c1ccccc1 (stereo not drawn)	·	13	·	·	·	·	·	·	·
O=C(/C=C/c1ccc(Br)cc1)c1ccc(NC(=O)c2ccco2)cc1	-17	20	7	0	2	·	·	·	·
Cc1nn(CC(=O)NCc2ccc(-n3cccn3)cc2)c(C)c1[N+](=O)[O-]	2	-2	3	0	0	·	·	·	·
O=C(Nc1cccc(F)c1)c1ccccc1	1	-1	·	0	-3	·	·	·	·
CN(C)S(=O)(=O)c1ccc(NC(=O)COC(=O)c2ccccn2)cc1	-8	-87*	·	0	1	-10	96*	5	97*
CCOc1ccc(NC(=O)CN2C(=O)NC(C)(c3ccc(OC(F)F)cc3)C2=O)cc1 (stereo not drawn)	·	-93*	·	·	·	41	94*	57*	96*
SMILES	S1P4 antag	AI-2 QS mod	S1P3 antagonist	Hsp70 act	S1P4 agonist	JMH597 growth rt	BB721 lum counter	BB721 growth rt	JMH597 AI-2 mod
O=C(Cn1c(=O)sc2ccccc21)Nc1ccc(S(=O)(=O)N2CCCCC2)cc1	-3	-90*	26	0	1	44	96*	28	99*
Nc1c(S(=O)(=O)c2ccccc2)nnn1-c1ccccc1	-13	-97*	·	0	3	11	100*	-40	100*
Cc1ccc(-n2nc3c(c2NC(=O)C(C)C)CS(=O)(=O)C3)cc1	·	19	·	·	·	·	·	·	·
CCc1ccc(NC(=O)C(C)OC(=O)C2CCN(c3ccc(C(F)(F)F)cn3)CC2)cc1 (stereo not drawn)	·	14	·	·	·	·	·	·	·
CCCc1nnc(NC(=O)Cn2cnc3ccccc3c2=O)s1	4	-86*	·	0	1	14	96*	15	96*
CCOc1ccc(NC(=O)CN2C(=O)CSC(C)C2=O)cc1 (stereo not drawn)	-11	-78*	-2	0	1	16	91*	10	93*
Cc1ccc(NC(=O)C(=O)NCC2CCCO2)cc1C (stereo not drawn)	-6	17	-13	0	0	·	·	·	·
CC(C)c1ccc(O)c(NC(=O)c2cncc(Br)c2)c1	1	-94*	10	0	-2	8	98*	32	98*
Cc1cc(C(=O)N2CCc3ccccc3C2)on1	·	1	·	·	·	·	·	·	·
Cc1cccc(-c2noc(Cc3ccccc3)n2)c1	-10	-69	-16	0	5	·	·	·	·
c1ccc(Cc2ccc(OCCn3cncn3)cc2)cc1	-10	?	-12	0	-2	7	89*	10	93*
CC12CCC(=O)N1C(C(=O)Nc1nnc(SCc3ccc(F)cc3)s1)CS2 (stereo not drawn)	·	17	·	·	·	·	·	·	·
Cc1cc(NC(=O)OC2CCCCC2)ccc1[N+](=O)[O-]	·	-30	·	·	·	·	·	·	·
O=C(N/N=C/c1cccs1)/C(=C/c1ccccc1)NC(=O)c1ccccc1	-5	20	11	0	-1	·	·	·	·
CCc1cccc(OCC(=O)Nc2ccc(S(=O)(=O)N3CCCC3)cc2)c1	·	-90*	·	·	·	43	97*	?	98*
COC(=O)/C(=C1/Oc2cc(C)oc(=O)c2S1)C(F)(F)F	-2	?	·	0	-1	40	91*	63*	93*
CCOc1ccc(OCCC(=O)OCC(=O)NC2CCCCC2)cc1	·	24	·	·	·	·	·	·	·
CC(=O)Nc1ccc(C(=O)OCc2ccc(Br)cc2)cc1	-6	-89*	0	0	0	10	96*	?	95*
C=CCNC(=O)C1CCN(S(=O)(=O)c2ccc3ccccc3c2)CC1	·	-81*	·	·	·	5	59	-28	99*
Cc1cccc(OCC(=O)Nc2cc(C)ccc2O)c1	10	-85*	-58	0	2	34	96*	29	97*
O=C(O)c1ccc(C(=O)Nc2cccc3ccccc23)c(C(=O)O)c1	·	31	·	·	·	·	·	·	·
COc1ccc(-n2nnnc2CNC(=O)C2CC(=O)N(c3ccc(Cl)cc3)C2)cc1 (stereo not drawn)	·	-1	·	·	·	·	·	·	·
Cc1ccc(CNC(=O)/C=C/c2ccc(Br)o2)cc1	4	-94*	5	0	-1	23	99*	?	99*
